Measured values taken from PubChem BioAssay (NCATS).
Values joined by “and” are separate entries in the source; they are usually repeats but may differ in a detail not shown here. Equal values may be shown once. Records with an inconclusive call do not appear. Values without a mark were called inactive. Active and inactive are the calls of the source. Calls come from the whole dose curve; as a rule, active = well fitted cell-killing curve with a large enough effect; inconclusive = small, poorly fitted or top-dose-only effect, or effect the other way; inactive = no such curve, though single readings can be large or run the other way.

Assay: qHTS of pediatric cancer cell lines to identify multiple opportunities for drug repurposing: Confirmatory screen for Saos-2 cells (AID 1347127); note: nearly all actives have a fitted effect of over 60% in size;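 for activity change, negative = cytotoxic: plate controls were DMSO for no effect and bortezomib for full effect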
Conditions: Saos-2 osteosarcoma cell viability; series mostly up to 45.9 µM; activity change, negative = cytotoxic: at the top concentration
Summary of the method: (§1)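 Cells (500-1,000/well) in growth media were settled 5 h at 37 degrees C, then given compounds for 48 h. Viability was read as CellTiter-Glo luminescence. Primary runs used MIPE at 11 points (0.78 nM-46 µM) and NPC at 8 points (0.59 nM-46 µM); follow-ups used 11 points.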
Potency is the fitted concentration of half-maximal effect.

SMILES	outcome	activity change, negative = cytotoxic	Potency
NC1=N[C@@]2(c3cc(NC(=O)c4ccc(F)cn4)ccc3F)COC[C@@H]2CS1	inactive		
O=C(O)CCC1CCC(c2cc(F)ccc2F)(S(=O)(=O)c2ccc(Cl)cc2)CC1 (stereo not drawn)		28.3%	
CO[C@H]1C(=O)[C@]2(C)[C@@H](OC)C[C@H]3OC[C@@]3(OC(C)=O)[C@H]2[C@H](OC(=O)c2ccccc2)[C@]2(O)C[C@H](OC(=O)[C@H](O)[C@@H](NC(=O)OC(C)(C)C)c3ccccc3)C(C)=C1C2(C)C			0.0147 µM (active)
O=C(O)c1ccc(-c2c[nH]c3ncc(-c4ccccc4)cc23)cc1C1CCCC1		-3.13%	
CC[C@]1(O)C[C@@H]2CN(CCc3c([nH]c4ccccc34)[C@@](C(=O)OC)(c3cc4c(cc3OC)N(C)[C@H]3[C@@](O)(C(=O)OC)[C@H](OC(C)=O)[C@]5(CC)C=CCN6CC[C@]43[C@@H]65)C2)C1			657 nM (active) and 1.17 µM (active)
COc1cc(N2CCC(N3CCN(C)CC3)CC2)ccc1Nc1ncc(Cl)c(Nc2ccccc2S(=O)(=O)C(C)C)n1			1.85 µM (active)
O=C(NCc1ccncc1)C12C[C@H]3C[C@@H](C1)CC(c1ccc(Cl)cc1)(C3)C2			16.5 µM (active)
O=C1C(Cl)=C(NCCN2CCOCC2)C(=O)c2ncccc21			1.17 µM (active)
Oc1ccc(C2CCN(c3ccnc4ccccc34)CC2)cc1O		-13.6%	
CC(=NNC(=S)N1CCC1)c1ccccn1	inactive		
OC[C@H]1O[C@@H](n2cnc3c2NC=NC[C@@H]3O)C[C@H]1O		13.1%	
O=C(Nc1cccc(Br)c1)c1cccc(S(=O)(=O)N2CCCCCC2)c1		-13.4%	
CC(=O)Nc1ccc([C@H](C)C(=O)Nc2ncc(C(C)C)s2)cc1			5.22 µM (active)
O=c1cc(-c2ccc(O)cc2)oc2cc(O)cc(O)c12		-25.8%	
CC1(C)CCC2=C(O1)c1ccccc1C(=O)C2=O			10.4 µM (active)
CC(=O)Oc1cc2c(s1)CCN(C(C(=O)C1CC1)c1ccccc1F)C2 (stereo not drawn)		5.39%	
COc1ccc(-c2coc3cc(O)cc(O)c3c2=O)cc1		18.9%	
CCc1ccc(OCc2ccccc2C(=O)Nc2ccc3nc(C)cc(N)c3c2)cc1			9.27 µM (active)
N[C@@]1(C(=O)O)CS(=O)(=O)[C@H]2[C@H](C(=O)O)[C@H]21			1.31 µM (active)

SMILES	outcome	activity change, negative = cytotoxic	Potency
O=C(O)c1ccc(-c2cc3cccnc3c(-c3ccc4nonc4c3)n2)cc1			5.22 µM (active)
CC(C)(C(=O)NCC(F)(F)C(F)(F)F)C(=O)N[C@@H]1C(=O)Nc2ccccc2-c2ccccc21		18.9%	
O=C1c2ccccc2-[n+]2ccc3c([nH]c4ccccc43)c21			0.928 µM (active)
CC(=O)O[C@]1(C(C)=O)CC[C@@H]2[C@@H]3C[C@H](C)C4=CC(=O)CC[C@]4(C)[C@H]3CC[C@@]21C		-11.1%	
COc1ncc(-c2ccc3nccc(-c4ccnnc4)c3c2)cc1NS(=O)(=O)c1ccc(F)cc1F			0.0465 µM (active)
CO[C@H]1C=CC=C(C)C(=O)NC2=CC(=O)C(NCCN(C)C)=C(C[C@@H](C)C[C@H](OC)[C@@H](O)[C@@H](C)C=C(C)[C@@H]1OC(N)=O)C2=O		14%	
CC1(C)CCC[C@@]2(C)[C@@H]1CC[C@@]1(C)OC(=O)C[C@H]21		9.97%	
O=c1[nH]cnc2c1ncn2[C@H]1CC[C@@H](CO)O1		13%	
C=C1C(=O)[C@@]23C(CC[C@@H]1[C@H]2O)[C@@]12CO[C@]3(O)[C@@H](O)[C@@H]1C(C)(C)CC[C@@H]2O (stereo partly drawn)			10.4 µM (active)
CC1(C)O[C@H]2C[C@@H]3[C@H]4CCC5=CC(=O)C=C[C@]5(C)[C@@]4(F)[C@@H](O)C[C@]3(C)[C@]2(C(=O)CO)O1		12.9%	
CC(C)n1nc(-c2ccc3oc(N)nc3c2)c2c(N)ncnc21			0.233 µM (active)
CC1(C)S[C@H]2[C@H](NC(=O)[C@@H](N)c3ccc(O)cc3)C(=O)N2[C@@H]1C(=O)O	inactive		
O=C1NC(=O)C(=Cc2ccc3c(c2)OC(F)(F)O3)S1		4.29%	
NS(=O)(=O)c1cccc2c1C(=O)c1cccc(O)c1C2=O			0.928 µM (active)
CN(C)C1CCN(C(=O)c2ccc(NC(=O)Nc3nc(N4CCOCC4)nc(N4CCOCC4)n3)cc2)CC1			0.329 µM (active)
Nc1ncnc2c1ncn2[C@@H]1O[C@@H](CO)[C@H](O)[C@H]1O		-5.71% [at 29.6 µM]	
COc1cccc(-c2cc(=O)c3ccccc3o2)c1N		10.2%	
CC[C@]1(O)C[C@@H]2CN(CCc3c([nH]c4ccccc34)[C@@](C(=O)OC)(c3cc4c(cc3OC)N(C=O)[C@@H]3C45CCN4CC=C[C@](CC)([C@H]45)[C@@H](OC(C)=O)[C@]3(O)C(=O)OC)C2)C1 (stereo partly drawn)		19.1%	

Assay: qHTS of pediatric cancer cell lines to identify multiple opportunities for drug repurposing: Confirmatory screen for OHS-50 cells (AID 1347128);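 note: compound exposure lasted 48 h at 37 degrees C; nearly all actives have a fitted effect of over 55% in size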; for activity change, negative = cytotoxic: % is set by controls: 0 for no effect and ±100 for the full control effect
Conditions: OHS-50 osteosarcoma cells viability; series mostly up to 45.9 µM; activity change, negative = cytotoxic: at the top concentration
Summary of the method: as §1

SMILES	activity change, negative = cytotoxic	Potency
NC1=N[C@@]2(c3cc(NC(=O)c4ccc(F)cn4)ccc3F)COC[C@@H]2CS1	0.333%	
CO[C@H]1C(=O)[C@]2(C)[C@@H](OC)C[C@H]3OC[C@@]3(OC(C)=O)[C@H]2[C@H](OC(=O)c2ccccc2)[C@]2(O)C[C@H](OC(=O)[C@H](O)[C@@H](NC(=O)OC(C)(C)C)c3ccccc3)C(C)=C1C2(C)C		0.0165 µM (active)
O=C(O)c1ccc(-c2c[nH]c3ncc(-c4ccccc4)cc23)cc1C1CCCC1	-11.2%	
COc1cc(N2CCC(N3CCN(C)CC3)CC2)ccc1Nc1ncc(Cl)c(Nc2ccccc2S(=O)(=O)C(C)C)n1		2.33 µM (active)
O=C(NCc1ccncc1)C12C[C@H]3C[C@@H](C1)CC(c1ccc(Cl)cc1)(C3)C2		13.1 µM (active)
CC(=NNC(=S)N1CCC1)c1ccccn1	4.36%	
OC[C@H]1O[C@@H](n2cnc3c2NC=NC[C@@H]3O)C[C@H]1O	-2.93%	
O=C(Nc1cccc(Br)c1)c1cccc(S(=O)(=O)N2CCCCCC2)c1	-20.7%	
CC(=O)Nc1ccc([C@H](C)C(=O)Nc2ncc(C(C)C)s2)cc1		7.37 µM (active)
CC(=O)Oc1cc2c(s1)CCN(C(C(=O)C1CC1)c1ccccc1F)C2 (stereo not drawn)	-0.105%	
COc1ccc(-c2coc3cc(O)cc(O)c3c2=O)cc1	-16.4%	
CCc1ccc(OCc2ccccc2C(=O)Nc2ccc3nc(C)cc(N)c3c2)cc1		9.27 µM (active)
N[C@@]1(C(=O)O)CS(=O)(=O)[C@H]2[C@H](C(=O)O)[C@H]21		0.928 µM (active)
O=C(O)c1ccc(-c2cc3cccnc3c(-c3ccc4nonc4c3)n2)cc1		6.57 µM (active)
CC(C)(C(=O)NCC(F)(F)C(F)(F)F)C(=O)N[C@@H]1C(=O)Nc2ccccc2-c2ccccc21	-15.3%	
O=C1c2ccccc2-[n+]2ccc3c([nH]c4ccccc43)c21		1.65 µM (active)

SMILES	activity change, negative = cytotoxic	Potency
CC(=O)O[C@]1(C(C)=O)CC[C@@H]2[C@@H]3C[C@H](C)C4=CC(=O)CC[C@]4(C)[C@H]3CC[C@@]21C	-52.9%	
COc1ncc(-c2ccc3nccc(-c4ccnnc4)c3c2)cc1NS(=O)(=O)c1ccc(F)cc1F		0.233 µM (active)
CO[C@H]1C=CC=C(C)C(=O)NC2=CC(=O)C(NCCN(C)C)=C(C[C@@H](C)C[C@H](OC)[C@@H](O)[C@@H](C)C=C(C)[C@@H]1OC(N)=O)C2=O	11.1%	
CC1(C)CCC[C@@]2(C)[C@@H]1CC[C@@]1(C)OC(=O)C[C@H]21	2.91%	
O=c1[nH]cnc2c1ncn2[C@H]1CC[C@@H](CO)O1	-6.31%	
C=C1C(=O)[C@@]23C(CC[C@@H]1[C@H]2O)[C@@]12CO[C@]3(O)[C@@H](O)[C@@H]1C(C)(C)CC[C@@H]2O (stereo partly drawn)		20.8 µM (active)
CC1(C)O[C@H]2C[C@@H]3[C@H]4CCC5=CC(=O)C=C[C@]5(C)[C@@]4(F)[C@@H](O)C[C@]3(C)[C@]2(C(=O)CO)O1	-7.07%	
CC(C)n1nc(-c2ccc3oc(N)nc3c2)c2c(N)ncnc21		3.69 µM (active)
CC1(C)S[C@H]2[C@H](NC(=O)[C@@H](N)c3ccc(O)cc3)C(=O)N2[C@@H]1C(=O)O	3.15%	
O=C1NC(=O)C(=Cc2ccc3c(c2)OC(F)(F)O3)S1	-18.9%	
NS(=O)(=O)c1cccc2c1C(=O)c1cccc(O)c1C2=O		2.93 µM (active)
CN(C)C1CCN(C(=O)c2ccc(NC(=O)Nc3nc(N4CCOCC4)nc(N4CCOCC4)n3)cc2)CC1		0.465 µM (active)
Nc1ncnc2c1ncn2[C@@H]1O[C@@H](CO)[C@H](O)[C@H]1O	-4.42% [at 29.6 µM]	
COc1cccc(-c2cc(=O)c3ccccc3o2)c1N	-8.87%	
CC[C@]1(O)C[C@@H]2CN(CCc3c([nH]c4ccccc34)[C@@](C(=O)OC)(c3cc4c(cc3OC)N(C=O)[C@@H]3C45CCN4CC=C[C@](CC)([C@H]45)[C@@H](OC(C)=O)[C@]3(O)C(=O)OC)C2)C1 (stereo partly drawn)	14.7%	
